Source: PubChem BioAssay
Rows were chosen to be rich in hits. Some 12% of all compounds tested hit in one or more screens of this group.
Lassa entry inh: inhibitors of Lassa virus binding or cell entry; AID 540256; Lassa virus pseudotype entry inhibition, cell reporter; 1.2% of 300,000 active; Potency, µM (top dose mostly 37.9 µM), hits mostly inhibitors; calls by dose curve; tested in HEK293 cells; also: nearly all actives have a fitted effect of over 50% in size
MARV entry inh: Marburg virus entry inhibition; AID 540276; Marburg virus pseudotyped entry inhibition, cell reporter; Potency, µM (titrated, usually from 37.8 µM), hits mostly inhibitors; 1.8% of 300,000 active; calls by dose curve; tested in HEK293 cells
Cycloheximide cs: affects cycloheximide protein synthesis inhibition readout, counter-screen; 12% of 300,000 active; cell reporter, cycloheximide protein synthesis inhibition counterscreen; AID 2314; max response, %; in the data active = max response mostly above about 13%, no sharp cut-off; inactive = mostly below about 14%; also: read at 38.3 µM for the half of the compounds with a filed dose
Shiga inhibitor: inhibitors of Shiga toxin in Vero cells. 9.2% of 290,000 active. inhibition, % at 38.7 µM. Vero cells, Shiga toxin protein synthesis inhibition reporter. AID 2315; in the data active = inhibition mostly above about 28%, no sharp cut-off; inactive = mostly below about 43%
Numbers stand for hits; - = inactive; ? = inconclusive; . = not tested or not shown.

SMILES	Lassa entry inh	MARV entry inh	Cycloheximide cs	Shiga inhibitor
Cc1ccc(SCCSc2nc(C)cc(=O)[nH]2)cc1	.	.	40.2	.
FC(F)Oc1ccccc1/C=N/n1cnc2ccccc21	-	?	50	116
CCN(CC)CC#CCOC(c1ccccc1)c1ccccc1	-	-	-	-
N#Cc1ccc(-c2cccnc2)nc1SCC(N)=O	.	.	-	-
Nc1nnc(CC(=O)N/N=C/c2cccc(OCCOc3ccccc3)c2)s1	-	?	40.5	68.7
CCCCc1ccc(NC2=NCCCS2)cc1	?	?	30	42
Cc1ccc(OCCC(=O)OCC(=O)Nc2ccc(F)cc2)cc1	-	-	.	.
CCCn1c(N)c(C(=O)COC(=O)CCNS(=O)(=O)c2ccccc2F)c(=O)[nH]c1=O	-	-	.	.
COc1ccc(-c2nc3cc(NC(=O)c4cc5ccccc5o4)ccc3o2)cc1	-	.	.	.
O=[N+]([O-])c1ccc2nonc2c1Nc1ccccc1	-	-	23	-
O=C(CCc1ccccc1)Nc1ccc(NC(=O)c2ccco2)nc1	-	-	22.3	-
Cc1ccc(N(CC(=O)NC2CCCC2)C(=O)c2nsc(Cl)c2Cl)cc1	-	-	30	29
CC(=O)c1cccc(NC(=O)c2cccn2-c2nnc(N3CCCCC3)s2)c1	-	.	.	.
O=C(O)c1ccccc1NN=Cc1ccccc1	-	?	.	.
COc1ccc(CNC(=O)COC(=O)c2cc(S(=O)(=O)N3CCOCC3)ccc2O)cc1OC	-	-	.	.
CCC(C)Sc1nnc(NS(=O)(=O)Cc2ccccc2)s1 (centres undefined)	.	.	15.3	-
O=C(CSc1ncnc2nc[nH]c12)c1ccccc1	?	-	35.3	99.6
O=c1[nH]c(N/N=C/c2cc3c(cc2[N+](=O)[O-])OCO3)nc2ccccc12	.	.	-	-
O=C(Cn1nnc(-c2ccccc2)n1)Nc1ccc2c(c1)OCO2	-	-	-	-
COc1ccc(-c2cc(=O)oc3cc(OCC(C)=O)ccc23)cc1	?	?	-	-
COc1ccc(-c2cc(=O)c3cc(OCC(=O)OC(C)C)ccc3o2)cc1	?	-	.	.
Cc1ccc(NC(=S)c2nc3ccccc3[nH]2)cc1	?	?	72	66
C/C(=N\NC(=S)Nc1ccccc1)C1Cc2ccccc2C(=O)O1 (centres undefined)	-	-	51	82
CC(=O)c1ccc(NC2OC(C)C(O)C(O)C2O)cc1 (centres undefined)	-	-	-	-
Nc1ccc(N=Nc2ccccc2O)c(N)c1	-	-	.	.
SMILES	Lassa entry inh	MARV entry inh	Cycloheximide cs	Shiga inhibitor
c1ccc(Nc2nc(-c3ccccn3)cs2)cc1	?	?	40.8	108.2
Cc1ccc(C(=O)Nc2ccc(-c3csc(C)n3)cc2)cc1	?	-	34.9	117.7
O=C(Nn1cnc2ccccc2c1=O)C1CCCCC1	-	-	-	-
Cc1ccccc1Nc1nc(N)nc(CN(C)Cc2ccccc2Cl)n1	?	?	31	-
CCc1ccc(NC(=O)c2ccc3c(O)c(S(=O)(=O)c4ccccc4)c(=O)[nH]c3c2)cc1	-	.	.	.
CCc1ccc(NC(=O)c2ccc(-c3ccccc3)s2)cc1	-	-	.	.
CCCn1c2ccccc2c2cnn(CC(=O)NCCc3ccc(OCC)c(OCC)c3)c(=O)c21	-	.	.	.
Cc1cc(C(=O)COC(=O)C2=NNC(=O)CC2)c(C)n1-c1ccccc1	-	-	29	38
O=c1c2ccccc2nc2ccc(NCc3cccs3)nn12	.	.	54	59
CC(O)CNCCCOc1ccccc1OCc1ccccc1 (centres undefined)	?	?	-	-
CCOC(=O)N1CCN(C/C(Cl)=C/c2ccccc2)CC1	?	-	14.0	19.9
C=CC[C@@H]1C=C[C@H](ON=C(C)CCN2CCCc3nc(C)c(C)cc32)[C@H](CO)O1	.	-	.	.
Cc1ccc(Cn2c(C)c(CNCc3ccc(OC(C)C)cc3)c(C(=O)O)c2C)cc1	-	?	.	.
O=S(=O)(Nc1ccc(N2CCCCC2)cc1)c1ccccc1	-	-	18	-
Cc1ccc(NC(=O)c2ccc3ccccc3n2)cc1S(=O)(=O)N(C)C	?	?	27	79
Cc1nn(C(=O)c2ccco2)c(C)c1Br	-	-	-	-
Cc1ccc(-c2n[nH]c(=S)n2/N=C/c2c(C)[nH]n(-c3ccccc3)c2=O)cc1	-	?	-	-
O=C(N/N=C/c1ccc2c(c1)OCO2)c1cc(-c2ccccc2)nc2ccccc12	?	?	-	-
NC(=O)c1cc(-c2csc(NCCc3ccccc3)n2)ccc1O	?	?	-	-
Cc1ccc(C)c(NC(=O)CSc2ncc3c(n2)-c2ccccc2N(Cc2ccccc2C)S3(=O)=O)c1	-	.	.	.
COc1ccc(OCCCn2cc(/C=C3/C(=N)N4C=C(C)SC4=NC3=O)c3ccccc32)cc1	?	?	35	36
COc1cccc([C@H]2Oc3ccc(OC)cc3C(=NO[C@@H](C)c3cn([C@H](CO)Cc4ccccc4)nn3)[C@H]2O)c1	.	-	.	.
Cc1cccn2c(=O)c(C=NCCO)c(NCc3ccco3)nc12	-	-	-	-
C(=N\Nc1nn[nH]n1)/c1ccccc1	-	-	-	-
O=C(CSc1ncnc2c1oc1ccccc12)c1cccs1	-	?	23	42
SMILES	Lassa entry inh	MARV entry inh	Cycloheximide cs	Shiga inhibitor
Cc1c([N+](=O)[O-])c(C/C=N/O)nn1C	-	-	-	-
CCc1ccc(NC(=S)N2CCN(c3cccc(OC)c3)CC2)cc1	.	.	-	-
COc1ccc(CCN2C(=O)N(c3cccc(C)c3)C(=O)C2CC(=O)Nc2ccccc2)cc1OC (centres undefined)	-	-	.	.
Cc1ccc(OCC(=O)NNC(=O)C2CCCO2)c(C)c1 (centres undefined)	-	-	21	-
COc1cccc(NC(=O)c2c(-c3ccc(C)cc3)nnc3ccccc23)c1	-	.	.	.
O=C(Nc1nc(-c2ccccc2)cs1)c1ccc(Br)o1	-	-	32	107
O=C(Nc1cccc(NC(=O)c2ccco2)c1)c1ccc2c(c1)OCCO2	-	-	-	-
O=C(NCCC1=CCCCC1)c1cc(COc2c(F)cccc2F)on1	.	.	-	-
CN(C)/C=C1/N=C(c2ccccc2)OC1=O	?	?	-	-
Cc1c(C(c2cccc(Br)c2)c2c(C)n(C)n(-c3ccccc3)c2=O)c(=O)n(-c2ccccc2)n1C	.	.	-	-
CCOc1ccccc1OCCCC(=O)Nc1nc2ccccc2[nH]1	-	?	-	-
CSc1nnc(NC(=O)c2ccc(S(=O)(=O)N(C)C)cc2)s1	-	?	25.3	28.4
CNc1ncnc(Sc2nc(N)nc3nc[nH]c23)c1[N+](=O)[O-]	2.5µM	?	.	.
O=C(Nc1ccc(Cl)cc1)Nc1ccccc1C(=O)NCc1ccco1	-	-	56.2	57.8
CC(C)(C)NC(=O)c1ccccc1-c1nc(-c2ccccc2Cl)no1	-	-	25	-
Cc1ccccc1CN1CCCC(C(=O)Nc2ccccc2Oc2cccnc2)C1 (centres undefined)	.	.	-	-
CCOC(=O)N1CCN(C(=O)Cc2ccc(C)cc2)CC1	?	-	-	-
O=C1c2ccccc2C(=O)c2c(NCc3cccnc3)cccc21	-	-	-	-
CCc1ccc(C2c3[nH]c4ccccc4c3CCN2C(=O)c2ccc(=O)n(C)n2)cc1 (centres undefined)	?	11µM	-	-
O=C(C[n+]1cn(C(F)F)c2ccccc21)c1ccc(OC(F)F)cc1	-	-	29	61
